The source of these data is PubChem BioAssay.

Assay [1] can be described thus: binders of probe aFSTL3 on microarray, primary screen, stem cell growth factor project, biochemical, small-molecule microarray, fluorescence 635/667 (AID 1064).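 Also: measures binding of the biotinylated anti-FSTL3 antibody to printed compounds.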 Conditions: higher = more signal.
Assay [2] can be described thus: binders from COS7 lysate, DM2A8 probe, primary screen, torsin A project, cell lysate, small-molecule microarray, fluorescence 635/667 (AID 1065). Particulars: higher = more signal, COS7 lysate expressing mutant human TOR1A.
Assay [3] is described as follows: binders of probe aFGF2 on microarray, primary screen, stem cell growth factor project, biochemical, small-molecule microarray, fluorescence 635/667 (AID 1067).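 Also: measures binding of biotinylated aFGF2 protein to printed compounds on slides; z-score merges feature fluorescence and signal-to-noise across triplicate slides.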 Particulars: higher = more signal.
The nature of assay [4]: binders of probe aFGF10 on microarray, primary screen, stem cell growth factor project, biochemical, small-molecule microarray, fluorescence 635/667 (AID 1071).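 Also: score merges 667 nm spot intensity and signal to noise from triplicate slides.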 Conditions: higher = more signal.
The target in assay [5] is Neurogenic locus notch homolog protein 2 (Homo sapiens) (UniProt Q04721). In words: Notch2 binders on small-molecule microarrays, primary screen, biochemical, small-molecule microarray, 635 nm fluorescence, stem cell growth factors (AID 1073). Particulars: Notch2 binding, higher = more signal.
Assay [6] deals with Pro-neuregulin-1, membrane-bound isoform (Homo sapiens) (UniProt Q02297). In words: NRG1 binders on small-molecule microarrays, primary screen, psychiatric disease protein project, biochemical, small-molecule microarray, fluorescence 635/667 (AID 1075).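 Also: score combines 667 nm spot fluorescence with signal to noise.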 Conditions: NRG1 binding, 635 nm fluorescence, higher = more signal.
Assay [7] deals with Neuregulin-1 EGF-like domain. In words: binders of neuregulin-1 EGF-like domain, primary screen, biochemical, small-molecule microarray, 635 nm fluorescence (AID 1081).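 Also: binding of the protein to compounds printed on small-molecule microarray slides.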 Conditions: small-molecule microarray binding, higher = more signal.
The nature of assay [8]: FRG1 promoter luciferase signal modulators, primary screen, FRG1 inhibition for FSHD, cell-based, C2C12 myotubes, firefly/Renilla luciferase, luminescence (AID 1084). Particulars: higher = more signal, called active from +8 up or from −8 down.
Assay [9] can be described thus: binders of probe aFST on microarray, primary screen, stem cell growth factor project, biochemical, small-molecule microarray, fluorescence 635/667 (AID 1086).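 Also: score merges 667 nm fluorescence with signal-to-noise of each printed compound spot.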 Conditions: higher = more signal.
Assay [10] in a line: binders of probe aHhip on microarray, primary screen, stem cell growth factor project, biochemical, small-molecule microarray, fluorescence 635/667 (AID 1087).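 Also: score merges spot fluorescence at 667nm with spot signal to noise ratio.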 Particulars: higher = more signal.

Activity calls are given as the source filed them.

Neurogenic locus notch homolog protein 2 (Homo sapiens), sequence (Q04721 whole entry, looked up, canonical isoform): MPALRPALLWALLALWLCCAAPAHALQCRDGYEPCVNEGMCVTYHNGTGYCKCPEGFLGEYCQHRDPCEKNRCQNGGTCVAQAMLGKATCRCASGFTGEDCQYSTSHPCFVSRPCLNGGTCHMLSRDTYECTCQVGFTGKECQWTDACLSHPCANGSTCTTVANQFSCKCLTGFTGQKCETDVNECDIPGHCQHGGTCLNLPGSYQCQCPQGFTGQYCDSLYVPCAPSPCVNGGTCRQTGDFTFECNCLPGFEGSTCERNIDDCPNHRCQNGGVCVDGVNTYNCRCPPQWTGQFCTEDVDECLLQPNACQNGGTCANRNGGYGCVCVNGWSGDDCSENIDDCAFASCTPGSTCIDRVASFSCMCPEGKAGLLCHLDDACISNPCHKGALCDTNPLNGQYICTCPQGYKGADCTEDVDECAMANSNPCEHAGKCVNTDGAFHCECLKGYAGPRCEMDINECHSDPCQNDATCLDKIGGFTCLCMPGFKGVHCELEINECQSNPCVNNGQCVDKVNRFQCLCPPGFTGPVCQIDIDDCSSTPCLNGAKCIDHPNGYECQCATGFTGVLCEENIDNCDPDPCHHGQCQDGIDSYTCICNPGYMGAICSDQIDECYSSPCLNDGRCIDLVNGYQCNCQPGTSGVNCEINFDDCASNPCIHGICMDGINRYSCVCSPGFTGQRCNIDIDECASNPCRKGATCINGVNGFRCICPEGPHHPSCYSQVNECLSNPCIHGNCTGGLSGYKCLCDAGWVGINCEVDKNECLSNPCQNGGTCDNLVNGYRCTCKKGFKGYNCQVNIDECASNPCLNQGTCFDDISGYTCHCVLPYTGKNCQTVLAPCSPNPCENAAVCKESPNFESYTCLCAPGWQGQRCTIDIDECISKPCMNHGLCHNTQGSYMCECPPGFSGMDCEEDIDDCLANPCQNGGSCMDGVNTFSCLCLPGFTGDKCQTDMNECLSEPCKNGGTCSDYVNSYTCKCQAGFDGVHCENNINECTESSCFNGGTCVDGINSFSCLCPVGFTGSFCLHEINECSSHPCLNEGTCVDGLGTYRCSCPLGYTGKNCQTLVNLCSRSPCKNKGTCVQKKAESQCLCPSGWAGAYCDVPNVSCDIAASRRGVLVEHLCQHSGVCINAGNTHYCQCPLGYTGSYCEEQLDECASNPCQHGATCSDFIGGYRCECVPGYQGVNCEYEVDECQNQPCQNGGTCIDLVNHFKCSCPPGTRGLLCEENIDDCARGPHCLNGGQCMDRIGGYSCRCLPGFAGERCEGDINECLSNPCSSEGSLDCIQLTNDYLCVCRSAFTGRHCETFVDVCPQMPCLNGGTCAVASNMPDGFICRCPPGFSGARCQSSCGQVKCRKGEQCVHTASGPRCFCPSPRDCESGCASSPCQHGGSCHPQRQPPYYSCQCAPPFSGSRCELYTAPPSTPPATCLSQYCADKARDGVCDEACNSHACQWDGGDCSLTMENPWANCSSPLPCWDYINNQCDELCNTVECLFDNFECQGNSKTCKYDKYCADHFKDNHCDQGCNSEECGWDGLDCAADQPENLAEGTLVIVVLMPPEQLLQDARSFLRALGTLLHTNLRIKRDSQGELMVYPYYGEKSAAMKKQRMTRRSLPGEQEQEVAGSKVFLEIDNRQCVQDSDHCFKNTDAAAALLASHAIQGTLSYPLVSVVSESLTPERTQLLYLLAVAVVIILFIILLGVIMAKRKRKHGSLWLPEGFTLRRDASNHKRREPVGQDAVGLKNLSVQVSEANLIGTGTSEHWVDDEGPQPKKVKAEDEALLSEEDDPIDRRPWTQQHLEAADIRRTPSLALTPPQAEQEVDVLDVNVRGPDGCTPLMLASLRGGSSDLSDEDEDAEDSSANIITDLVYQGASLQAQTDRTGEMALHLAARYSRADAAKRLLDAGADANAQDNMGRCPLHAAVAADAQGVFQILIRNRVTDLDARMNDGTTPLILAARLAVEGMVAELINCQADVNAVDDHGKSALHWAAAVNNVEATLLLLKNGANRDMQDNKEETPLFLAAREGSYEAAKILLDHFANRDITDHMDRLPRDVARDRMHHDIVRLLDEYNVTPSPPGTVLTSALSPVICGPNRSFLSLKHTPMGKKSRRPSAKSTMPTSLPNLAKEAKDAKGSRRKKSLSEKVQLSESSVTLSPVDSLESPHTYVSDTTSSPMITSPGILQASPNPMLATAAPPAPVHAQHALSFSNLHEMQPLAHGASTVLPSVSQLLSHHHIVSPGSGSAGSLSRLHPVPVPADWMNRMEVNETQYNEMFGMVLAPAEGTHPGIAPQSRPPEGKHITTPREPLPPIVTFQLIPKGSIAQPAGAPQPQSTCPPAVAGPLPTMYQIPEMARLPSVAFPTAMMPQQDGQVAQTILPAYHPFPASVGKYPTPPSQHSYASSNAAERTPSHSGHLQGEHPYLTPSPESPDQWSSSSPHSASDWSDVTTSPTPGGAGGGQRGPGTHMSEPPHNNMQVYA
Pro-neuregulin-1, membrane-bound isoform (Homo sapiens), sequence (Q02297 whole entry, looked up, the tested form may be a part, canonical isoform): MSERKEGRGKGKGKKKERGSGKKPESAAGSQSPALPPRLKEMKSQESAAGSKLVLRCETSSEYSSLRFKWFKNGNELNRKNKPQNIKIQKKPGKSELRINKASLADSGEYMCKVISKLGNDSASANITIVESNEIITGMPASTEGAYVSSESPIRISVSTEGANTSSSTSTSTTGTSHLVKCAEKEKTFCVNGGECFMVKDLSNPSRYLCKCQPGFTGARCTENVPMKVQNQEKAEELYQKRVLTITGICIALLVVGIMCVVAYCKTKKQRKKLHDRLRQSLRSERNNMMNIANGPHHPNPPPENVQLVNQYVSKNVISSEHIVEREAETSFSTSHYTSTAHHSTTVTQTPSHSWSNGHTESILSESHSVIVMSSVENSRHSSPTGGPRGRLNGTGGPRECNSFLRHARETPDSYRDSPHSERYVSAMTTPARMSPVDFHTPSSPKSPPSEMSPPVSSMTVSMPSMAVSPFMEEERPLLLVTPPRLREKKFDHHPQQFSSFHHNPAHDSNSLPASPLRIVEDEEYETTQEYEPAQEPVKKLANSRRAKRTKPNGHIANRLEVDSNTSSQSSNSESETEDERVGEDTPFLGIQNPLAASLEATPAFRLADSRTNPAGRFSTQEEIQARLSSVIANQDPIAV

Regarding `OCCCc1cc[n+](Cc2cccc(OC(F)(F)F)c2)cc1`, the composite z-score in assay [1] was 0.451; in [2], 0.451; in assay [3] it was -0.085; in assay [4], -0.389; in [5] it was 0.272; in assay [6], 0.564. In addition, the composite z-score is 1.47 in assay [7], 0.676 in assay [9] and -0.125 in assay [10]. Besides, the z-score in [8] is 1.7 (inactive).

Turning to `O=C(NCC(O)CO)[C@@]1(Cc2ccccc2)COC(c2ccc(OCCCO)cc2)=N1` (stereo not given in full), the composite z-score in assay [1] was 0.213; in assay [2], -0.0995; in assay [3], -0.083; in assay [4], 0.138; in assay [5], -0.0908; in [6] it was 0.736. Moreover, the composite z-score in [7] is 0.698; in assay [9], 0.112; in assay [10], -0.12. Besides, in assay [8], the z-score was 0.518 (inactive).

Turning to `C=C(CCCC)/C(=C/C[C@@H](OC(=O)c1ccncc1)c1ccc(CO)o1)c1cc(C(=O)OC)ccc1OC`, the composite z-score in assay [1] was -0.489; in assay [2], 1.44; in assay [3], -0.0887; in [4], 0.318; in assay [5], 0.738; in assay [6], 1.52. The composite z-score in assay [7] turned out to be 1.27; in [9], 0.448; in [10] it was 0.0722. Besides, the z-score in assay [8] is -0.986 (inactive).

Consider `C=C(C(=O)CC[C@H](OC(=O)c1cccnc1)c1ccccc1OCCO)C(C)C`, for which the composite z-score in assay [1] is 0.0323; in assay [2], 1.78; in assay [3], -0.133; in assay [4], 0.636; in [5], 0.0984; in assay [6] it was -0.124. Besides, the composite z-score is 0.962 in assay [7], 0.106 in assay [9] and -0.204 in assay [10]. For the same compound, the z-score in assay [8] was 0.276 (inactive).

As for `COCCOC(=O)N1C(=O)[C@@]2(c3cc(C#CC4(O)CCCCCC4)ccc31)[C@H](c1ccc(O)cc1)N1[C@H](c3ccccc3)[C@H](c3ccccc3)OC(=O)[C@H]1[C@@H]2C(=O)N1CCc2cc(OC)c(OC)cc2C1`, the composite z-score in assay [1] is 0.244; in assay [2], -0.287; in assay [3], -0.116; in assay [4], -0.432; in assay [5], -1.54; in assay [6], 0.449. Besides, the composite z-score was 0.0919 in assay [7], -0.538 in assay [9] and -0.268 in [10]. For the same compound, the z-score in [8] was 0.0543 (inactive).

With `CCOC(=O)C1=C[C@@H](C(C)(C)C)N(S(=O)(=O)c2ccc(C)cc2)[C@H]1c1ccc(Cl)c(Cl)c1`, the composite z-score in assay [1] is -0.301; in assay [2], 0.134; in assay [3] it was 0.12; in [4] it was 0.614; in assay [5], 1.56; in [6] it was 1.53. The composite z-score in assay [7] was 0.911; in assay [9], 0.514; in assay [10], -0.236. Also, the z-score in assay [8] is -0.446 (inactive).

For the compound `CCN(CC)c1ccc(N2CC=CC34O[C@@H]5/C=C\CCC(C)OC(=O)C5[C@H]3C(=O)N(CCCCCCO)[C@@H]4C2=O)cc1` (stereo not given in full), the composite z-score in assay [1] was 0.142; in assay [2], 0.19; in assay [3], -0.0766; in [4], 0.69; in assay [5] it was -0.498; in assay [6], 0.374. For the same compound, the composite z-score in assay [7] was 1.4; in [9], -0.32; in assay [10], 0.0373. Moreover, the z-score in [8] is 0.316 (inactive).

On to `O=C1O[C@@H](c2ccccc2)[C@@H](c2ccccc2)N2[C@@H](c3ccc(O)cc3)[C@]3(C(=O)Nc4ccccc43)[C@@H](C(=O)N3CCCCCCC3)[C@H]12`, for which the composite z-score in assay [1] was determined as 3.65; in assay [2], 1.15; in assay [3], 0.937; in [4] it was 0.525; in [5] it was 0.519; in assay [6], 2.22. Moreover, the results for the composite z-score in [7], in [9] and in [10] were 1.35, 2.99 and 1.07, respectively. In addition, in [8], the z-score was -4.16 (inactive).

For the compound `CN(C)CCCC[C@@H]1NC(=O)[C@H]2C[C@@H](C(=O)NCCCCCNC(=O)CS)[C@@H](c3ccc(O)cc3)N2C1=O`, the composite z-score in [1] is 0.594; in [2], -0.149; in assay [3] it was -0.203; in assay [4] it was -0.122; in assay [5], -1.21; in [6], 0.356. The composite z-score in [7] is -0.458; in assay [9], -0.576; in assay [10] it was -0.134. Moreover, the z-score in assay [8] was 0.348 (inactive).

In the case of `COc1ccc([Si](C)(C)[C@H]2[C@H](CC(=O)N(CCO)Cc3ccccc3)O[C@@]3(C(=O)N(Cc4cccc(N5C(=O)c6cccc7cccc5c67)c4)c4ccccc43)[C@@H]2C)cc1`, the composite z-score in assay [1] is -0.184; in assay [2], 0.199; in [3], -0.0664; in assay [4] it was 0.202; in assay [5], -0.588; in [6], 0.824. In addition, the values for the composite z-score in assay [7], in assay [9] and in assay [10] were 1.2, -0.246 and -0.236, respectively. The z-score in assay [8] is -3.13 (inactive).

As to `CN1C(=O)C2C=CC(C(O)C(c3ccccc3)c3ccccc3)N(Nc3ccccc3)C2C1=O` (stereo not given), the composite z-score is -0.0907 in [1]; 0.403 in [2]; 0.0814 in assay [3]; 0.868 in assay [4]; 1.48 in assay [5]; 1.94 in [6]. The composite z-score in assay [7] was 1.21; in assay [9], 1.37; in assay [10], -0.131. Also, the z-score in [8] is -0.704 (inactive).

Turning to `C=C[C@H](C)[C@H](OC(=O)Nc1ccc(OC)cc1)c1ccc(O)c2ccccc12`, the composite z-score in assay [1] was 0.436; in assay [2] it was -0.0826; in assay [3], -0.121; in assay [4], -0.148; in [5], -0.714; in assay [6] it was -0.322. The composite z-score was 0.957 in [7], -0.304 in [9] and -0.124 in assay [10]. In assay [8], the z-score is 3.63 (inactive).

Take `CC(C)N1C(=O)c2ccccc2[C@](C)(C(=O)NC2CC2)[C@@H]1c1ccc(CO)cc1`: the composite z-score was -0.181 in assay [1]; 0.007 in assay [2]; -0.129 in assay [3]; -0.0282 in assay [4]; 0.38 in assay [5]; 0.602 in assay [6]. Moreover, the composite z-score in assay [7] was found to be 1.21; in assay [9] it was 0.048; in [10], 0.0246. In addition, the z-score in [8] is -0.0117 (inactive).

For `C=CC[C@@]1(C(N)=O)N=C(c2ccc(OCCCO)cc2)O[C@@H]1c1ccccc1N=[N+]=[N-]`, the composite z-score in assay [1] is 1.68; in assay [2], 0.444; in assay [3], 0.069; in assay [4], 1.08; in assay [5], 1.13; in assay [6], 1.5. In addition, the figures for the composite z-score in assay [7], in assay [9] and in [10] were 1.34, 1.03 and 0.0769, respectively. The z-score in assay [8] is 2.64 (inactive).
